This passage reports Potency and outcome results from PubChem BioAssay (Tox21).

Results filed as inconclusive are left out. Active and inactive are the calls of the source. Unless noted, calls come from the whole dose curve; as a rule, active = well fitted curve in the direction sought with a large enough effect in the repeat runs; inconclusive = weak or mixed curves; inactive = no such curve, though single readings can be large; an effect the other way counts as inactive or inconclusive.

The nature of assay [1]: qHTS assay to identify small molecule agonists of the peroxisome proliferator-activated receptor delta (PPARd) signaling pathway - cell viability counter screen (AID 743211). Note: nearly all actives have a fitted effect of over 55% in size. An outline of the steps:
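Read-out: CellTiter-Glo luminescence, 30 min RT, measured in the same wells as the beta-lactamase reporter. Cells: GeneBLAzer PPAR delta UAS-bla HEK293H, 3000 cells/well, compound exposure 17 h at 37C.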
For orientation: qHTS replaces the single test concentration by a dilution series.

The nature of assay [2]: qHTS assay to identify small molecule antagonists of the peroxisome proliferator-activated receptor delta (PPARd) signaling pathway - cell viability counter screen (AID 743213). Note: nearly all actives have a fitted effect of over 50% in size. The essentials: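 CellTiter-Glo was added to PPARd-bla HEK293H wells following 17 h compound treatment in the presence of 300 nM L165041. Luminescence was recorded after 30 min at room temperature.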

Assay [3] is described as follows: qHTS assay to identify small molecule agonists of the farnesoid-X-receptor (FXR) signaling pathway - cell viability counter screen (AID 743218). Note: nearly all actives have a fitted effect of over 45% in size. The essentials:
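Quantitative HTS counter screen measuring ATP-based viability via CellTiter-Glo luminescence in HEK 293T cells carrying a UAS-driven beta-lactamase reporter, after 16 h compound exposure at 37 C.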

Assay [4] is described as follows: qHTS assay to identify small molecule antagonists of the farnesoid-X-receptor (FXR) signaling pathway - cell viability counter screen (AID 743221; active = well fitted cell-killing curve with a large enough effect in the repeat runs, not every such curve was filed as active; note: nearly all actives have a fitted effect of over 50% in size). The essentials: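 HEK 293T FXR-bla cells, 5 h pre-incubation; compound + CDCA 50 uM final, 16 h, 37 C; beta-lactamase FRET read first, then CellTiter-Glo luminescence, 30 min RT.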
For assay [5], the target named is Vitamin D3 receptor (Homo sapiens) (UniProt P11473). Description: qHTS assay to identify small molecule agonists of the vitamin D receptor (VDR) signaling pathway (AID 743222; calls by dose curve). The essentials:
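Tox21 cell reporter format: VDR-bla line, 16 h compound exposure in 5% CO2 at 37C, then fluorescence intensity after 2 h with LiveBLAzer B/G FRET substrate.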

For assay [6] the target is unchanged. In words: qHTS assay to identify small molecule antagonists of the vitamin D receptor (VDR) signaling pathway (AID 743223; active = well fitted inhibition curve with a large enough effect in the signal ratio in the repeat runs, not every such curve was filed as active; the % refers to the signal ratio). The essentials:
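Beta-lactamase reporter read-out: FRET substrate fluorescence after 2 h at room temperature, following 16 h exposure of VDR-bla cells to test compound plus 3 nM (final) 1alpha,25-dihydroxyvitamin D3 agonist at 37C.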

Assay [7] is described as follows: qHTS assay to identify small molecule agonists of the NFkB signaling pathway - cell viability counter screen (AID 1159515; calls by dose curve; note: series mostly up to about 61 µM; nearly all actives have a fitted effect of over 55% in size). An outline of the steps:
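Tox21 library compounds were tested for cytotoxicity against NFkB-bla ME-180 cells during a 5 hr exposure at 37 C. CellTiter-Glo luminescence served as the viability read-out.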

Assay [8] can be described thus: qHTS assay to identify small molecule agonists of the endoplasmic reticulum stress response signaling pathway (AID 1159516; active = well fitted activation curve with a large enough effect in the signal ratio in the repeat runs, not every such curve was filed as active; the % refers to the signal ratio). An outline of the steps:
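Fluorescence at 460 and 530 nm (405 nm excitation) reports beta-lactamase from an ER stress response element in HeLa cells treated 5 hr at 37 C.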

The nature of assay [9]: qHTS assay to identify small molecule agonists of the endoplasmic reticulum stress response signaling pathway - cell viability counter screen (AID 1159517; calls by dose curve; note: series mostly up to about 61 µM; nearly all actives have a fitted effect of over 50% in size). An outline of the steps:
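In parallel with the ESRE reporter read, cytotoxicity was scored by CellTiter-Glo luminescence (30 min, room temperature) on HeLa ESRE-bla cells dosed for 5 hr.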

Assay [10] is described as follows: qHTS assay to identify small molecule antagonists of the retinoid-related orphan receptor gamma (ROR-gamma) signaling pathway - cell viability counter screen (AID 1159520). Note: nearly all actives have a fitted effect of over 50% in size. An outline of the steps:
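Tet-on ROR gamma CHO cells were given compounds for 2 hr, then doxycycline hyclate at 1 uM final, and incubated 16 hr at 37 C. Viability was measured as ATP content by CellTiter-Glo luminescence.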

The target of assay [11] is Nuclear receptor ROR-gamma (Homo sapiens) (UniProt P51449). In words: qHTS assay to identify small molecule antagonists of the retinoid-related orphan receptor gamma (ROR-gamma) signaling pathway (AID 1159521; note: nearly all actives have a fitted effect of over 50% in size; note: potency is the fitted concentration of half-maximal effect). The essentials:
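Luminescence readout (ONE-Glo, 30 min RT) after 16 h doxycycline induction; loss of signal scored as antagonism. CHO cells with TET-inducible RORγ and RORE-LUC reporter; compounds added 2 h before 1 uM final doxycycline.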

The nature of assay [12]: qHTS assay to identify small molecule agonists of the AP-1 signaling pathway - cell viability counter screen (AID 1159525; calls by dose curve; note: nearly all actives have a fitted effect of over 55% in size). The essentials:
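Same-well cytotoxicity counter screen of the Tox21 10K library in ME-180 cells. The readout is ATP-dependent luminescence after 5 h compound treatment. Data are normalised to DMSO and tetra n-octyl ammonium bromide controls.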

A short description of assay [13]: qHTS assay to identify small molecule agonists of the AP-1 signaling pathway (AID 1159526; calls by dose curve).
The target of assay [14] is Peroxisome proliferator-activated receptor delta (Homo sapiens) (UniProt Q03181). In words: qHTS assay to identify small molecule agonists of the peroxisome proliferator-activated receptor delta (PPARd) signaling pathway (AID 743212; calls by dose curve). The essentials: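 Tox21 library screened in GeneBLAzer PPARd UAS-bla HEK293H cells. After compound treatment at 37 C, a FRET-based beta-lactamase substrate was applied for 2 h and fluorescence recorded.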

Assay [15] can be described thus: qHTS assay to identify small molecule agonists of the vitamin D receptor (VDR) signaling pathway - cell viability counter screen (AID 743224). The essentials:
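CellTiter-Glo viability readout on VDR-bla cells, measured after 16 h of compound treatment at 37C in the same wells.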

In assay [16] the target is Bile acid receptor (Homo sapiens) (UniProt Q96RI1). Description: qHTS assay to identify small molecule agonists of the farnesoid-X-receptor (FXR) signaling pathway (AID 743220; active = well fitted activation curve with a large enough effect in the signal ratio in the repeat runs, not every such curve was filed as active; the % refers to the signal ratio). The essentials:
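FXR-UAS-bla HEK 293T cells carrying a UAS-driven beta-lactamase reporter were plated for 5 h at 37C/5% CO2, then exposed to DMSO-dissolved Tox21 10K compounds for 16 h at 37C. A LiveBLAzer B/G FRET substrate was loaded for 2 h at room temperature before fluorescence reading.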

Assay [17] in a line: qHTS assay to identify small molecule antagonists of the vitamin D receptor (VDR) signaling pathway - cell viability counter screen (AID 743225). Note: nearly all actives have a fitted effect of over 50% in size. The essentials: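 Viability counter screen run in the same wells as the beta-lactamase reporter assay: HEK 293T VDR-UAS-bla cells, 16 h compound exposure at 37C with 3 nM (final) 1-alpha,25-dihydroxyvitamin D3. CellTiter-Glo luminescence, 30 min, room temperature.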

Assay [18] deals with Peroxisome proliferator-activated receptor delta (Homo sapiens) (UniProt Q03181). Description: qHTS assay to identify small molecule antagonists of the peroxisome proliferator-activated receptor delta (PPARd) signaling pathway (AID 743215; active = well fitted inhibition curve with a large enough effect in the signal ratio in the repeat runs, not every such curve was filed as active; the % refers to the signal ratio;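 note: cells stimulated with agonist L165041 at 300 nM final during compound exposure; series mostly up to about 62 µM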). An outline of the steps: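 Here, a reporter line (HEK293H, beta-lactamase under a UAS) measures PPARd signaling. Compounds are tested against agonist L165041 at 300 nM final concentration over 17 h at 37 C, with fluorescence read after substrate.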

Assay [19] addresses Bile acid receptor (Homo sapiens) (UniProt Q96RI1). In words: qHTS assay to identify small molecule antagonists of the farnesoid-X-receptor (FXR) signaling pathway (AID 743217; active = well fitted inhibition curve with a large enough effect in the signal ratio in the repeat runs, not every such curve was filed as active; the % refers to the signal ratio). The essentials:
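Test compounds are pin-transferred onto FXR-bla HEK 293T cells, then chenodeoxycholic acid is added at 50 uM final. After 16 h at 37 °C, LiveBLAzer B/G substrate is applied for 2 h at room temperature and fluorescence read.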

Assay [20] has as its target Retinoic acid receptor RXR-alpha (Homo sapiens) (UniProt P19793). Description: qHTS assay to identify small molecule agonists of the RXR signaling pathway (AID 1159527; calls by dose curve; note: nearly all actives have a fitted effect of over 35% in size). The essentials: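 Agonist mode; 9-cis retinoic acid positive control. HEK 293T UAS-bla reporter cells, 2% charcoal-stripped FBS, 16 hr compound exposure at 37 C/5% CO2. LiveBLAzer B/G FRET substrate 2 hr RT; ex 405, em 460/530 nm.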

Bile acid receptor (Homo sapiens), sequence (Q96RI1 whole entry, looked up): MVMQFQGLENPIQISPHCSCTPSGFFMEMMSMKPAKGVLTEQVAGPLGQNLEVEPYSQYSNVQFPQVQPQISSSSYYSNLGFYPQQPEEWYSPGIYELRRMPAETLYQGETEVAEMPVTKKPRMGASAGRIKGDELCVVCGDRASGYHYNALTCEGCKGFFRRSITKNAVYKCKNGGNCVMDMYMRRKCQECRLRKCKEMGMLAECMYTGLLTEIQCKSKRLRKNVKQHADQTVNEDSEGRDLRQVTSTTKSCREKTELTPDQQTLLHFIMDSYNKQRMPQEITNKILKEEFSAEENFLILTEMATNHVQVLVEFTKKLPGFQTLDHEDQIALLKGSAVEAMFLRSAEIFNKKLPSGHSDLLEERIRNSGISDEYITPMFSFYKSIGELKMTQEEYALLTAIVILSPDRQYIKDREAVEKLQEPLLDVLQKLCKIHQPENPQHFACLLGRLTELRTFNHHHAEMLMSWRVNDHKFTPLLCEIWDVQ
Peroxisome proliferator-activated receptor delta (Homo sapiens), sequence (Q03181 whole entry, looked up): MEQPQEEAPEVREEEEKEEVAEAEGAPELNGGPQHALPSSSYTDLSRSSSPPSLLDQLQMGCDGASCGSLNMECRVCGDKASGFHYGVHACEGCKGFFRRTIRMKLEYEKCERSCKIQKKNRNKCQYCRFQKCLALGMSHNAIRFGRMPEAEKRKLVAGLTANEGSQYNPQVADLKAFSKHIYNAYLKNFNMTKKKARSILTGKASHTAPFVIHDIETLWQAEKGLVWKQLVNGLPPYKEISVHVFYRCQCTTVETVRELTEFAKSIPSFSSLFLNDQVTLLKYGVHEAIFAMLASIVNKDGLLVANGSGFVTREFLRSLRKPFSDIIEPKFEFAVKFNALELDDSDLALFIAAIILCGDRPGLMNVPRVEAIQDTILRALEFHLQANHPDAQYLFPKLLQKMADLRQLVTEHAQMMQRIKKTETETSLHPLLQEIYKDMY
Vitamin D3 receptor (Homo sapiens), sequence (P11473 whole entry, looked up): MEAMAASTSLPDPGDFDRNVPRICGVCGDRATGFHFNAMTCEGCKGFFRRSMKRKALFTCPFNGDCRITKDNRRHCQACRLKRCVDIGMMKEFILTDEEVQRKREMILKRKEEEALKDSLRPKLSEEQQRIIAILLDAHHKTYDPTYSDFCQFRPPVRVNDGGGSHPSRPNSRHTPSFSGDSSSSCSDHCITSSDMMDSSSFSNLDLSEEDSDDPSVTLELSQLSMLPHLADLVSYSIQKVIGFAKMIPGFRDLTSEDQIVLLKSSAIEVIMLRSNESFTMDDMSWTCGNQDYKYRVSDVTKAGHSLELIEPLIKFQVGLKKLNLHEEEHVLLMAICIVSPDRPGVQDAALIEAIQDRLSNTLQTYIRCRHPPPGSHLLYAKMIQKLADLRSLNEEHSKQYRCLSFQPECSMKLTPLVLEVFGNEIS
Retinoic acid receptor RXR-alpha (Homo sapiens), sequence (P19793 whole entry, looked up): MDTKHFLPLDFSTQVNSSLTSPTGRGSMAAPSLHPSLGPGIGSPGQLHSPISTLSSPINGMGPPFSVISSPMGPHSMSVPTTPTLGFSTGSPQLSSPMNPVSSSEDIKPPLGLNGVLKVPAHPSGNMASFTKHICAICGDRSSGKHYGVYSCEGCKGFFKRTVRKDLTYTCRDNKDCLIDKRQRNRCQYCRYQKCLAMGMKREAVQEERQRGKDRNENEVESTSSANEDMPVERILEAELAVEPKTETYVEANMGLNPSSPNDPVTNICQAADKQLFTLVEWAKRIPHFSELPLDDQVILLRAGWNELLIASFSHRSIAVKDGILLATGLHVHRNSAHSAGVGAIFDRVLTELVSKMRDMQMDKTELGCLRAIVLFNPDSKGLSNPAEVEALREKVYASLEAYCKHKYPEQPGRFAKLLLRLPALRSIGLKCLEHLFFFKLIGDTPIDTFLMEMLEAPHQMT

Regarding `COc1ccccc1OC(=O)Oc1ccccc1OC`, the Potency entry in [1], in [2], in [3], in assay [4], in assay [6] and in assay [7] was “inactive” each time. Also, the Potency result in assay [8], in assay [10], in assay [11], in assay [12] and in [13] was “inactive” in each case. For the same compound, the outcome in assay [5] and in [9] was inactive.

As for `Cn1c(NCCN(CCO)CCCc2ccc([N+](=O)[O-])cc2)cc(=O)n(C)c1=O`, the Potency entry in [1], in [3], in assay [4], in [6], in assay [15] and in assay [7] was “inactive” each time. In addition, the Potency entry in assay [8], in assay [10], in assay [11], in assay [12] and in [13] was “inactive” throughout. Besides, the result in [14] and in assay [9] was inactive.

As to `Nc1cnn([C@@H]2O[C@H](CO)[C@@H](O)[C@H]2O)c(=O)n1`, the Potency entry in assay [1], in assay [6], in assay [15], in assay [17], in assay [7] and in assay [8] was “inactive” throughout. In addition, the Potency result in assay [10], in [12] and in assay [13] was “inactive” throughout. The compound was classed as inactive in [14], in [16], in assay [5] and in assay [9]. In addition, the Potency in [11] is 21.7 µM (active).

In the case of `O=C1[C@H](CC[C@H](O)c2ccc(F)cc2)[C@@H](c2ccc(O)cc2)N1c1ccc(F)cc1`, the Potency result in [1], in [2], in assay [3], in assay [6], in assay [15] and in assay [17] was “inactive” each time. For the same compound, the Potency result in [7], in assay [8], in assay [10], in assay [11], in assay [12] and in assay [13] was “inactive” each time. Besides, the outcome in assay [18], in assay [5] and in assay [9] was inactive.

As to `CC(=O)/C=C/C1C(C)=CCCC1(C)C` (stereo unspecified), the Potency result in [1], in [2], in assay [3], in assay [4], in assay [6] and in [15] was “inactive” throughout. Also, the Potency entry in assay [17], in assay [7], in assay [8], in [10], in assay [11] and in assay [12] was “inactive” throughout. Moreover, the Potency entry in assay [13] is “inactive”. Also, the result in assay [19], in assay [16], in assay [5] and in assay [9] was inactive.

As to `C[C@H](CCC(=O)O)[C@H]1CC[C@H]2[C@@H]3[C@H](O)C[C@@H]4C[C@H](O)CC[C@]4(C)[C@H]3CC[C@]12C`, the Potency entry in assay [1], in [3], in assay [4], in assay [15], in assay [7] and in [8] was “inactive” in each case. Moreover, the Potency entry in [10], in assay [11], in assay [12] and in assay [13] was “inactive” each time. Moreover, the compound was called inactive in assay [9].

For the compound `C=C(C)C(=O)OCCOc1ccccc1`, the Potency result in assay [1], in assay [2], in assay [3], in assay [4], in assay [6] and in assay [7] was “inactive” throughout. For the same compound, the Potency entry in assay [8], in assay [10], in assay [11], in assay [12] and in assay [20] was “inactive” in each case. Besides, the result in [14], in assay [18], in assay [5] and in assay [9] was inactive.

Consider `O=C(O)c1cccc(N(Cc2cccnc2)c2ccc(OC(F)F)c(OC(F)F)c2)c1`, for which the Potency entry in assay [1], in [2], in assay [3], in [4], in assay [17] and in assay [7] was “inactive” in each case. In addition, the Potency entry in assay [8], in assay [10], in assay [12] and in assay [13] was “inactive” in each case. For the same compound, the call in assay [18] and in assay [9] was inactive. Besides, the Potency in [11] is 30.6 µM (active).

Consider `CCN(CC)CCNC(C(=O)OCCC(C)C)c1ccccc1` (stereo unspecified), for which the Potency entry in assay [1], in assay [2], in assay [3], in assay [6], in assay [15] and in [7] was “inactive” each time. In addition, the Potency entry in assay [8], in [10], in assay [11], in [12] and in assay [20] was “inactive” each time. The call in [14], in assay [18], in assay [5] and in assay [9] was inactive.

Take `CCOC(=S)SSC(=S)OCC`: the Potency entry in [1], in [2], in assay [4], in assay [6], in [15] and in [17] was “inactive” each time. For the same compound, the Potency result in assay [7], in [8], in [10], in assay [11], in assay [12] and in assay [13] was “inactive” each time. For the same compound, the result in [14], in assay [5] and in assay [9] was inactive.
